Laboratory results taken from the supplement of paper PMC3545927.
The list shows a part of the results. How many sequences the whole screen found active is unknown.

B1: HC149 (peptide)
chain: CAEVVTHTWVAGNASASA
B2: TR9 (peptide)
chain: CALAYGLRSKAGNASASA
B3: HC2509 (peptide)
chain: CASTYCSAHLAGNASASA
B4: HC2355 (peptide)
chain: CAEVHCHRPSAGNASASA
B5: FS-2095 (peptide)
chain: CARTKRYVVFAGNASASA
B6: HC645 (peptide)
chain: CAVAVEPVVFAGNASASA
B7: FS-2825 (peptide)
chain: CARTKRDVYQAGNASASA
B8: FS-2960 (peptide)
chain: CARKGRYKAFAGNASASA
B9: HC1294 (peptide)
chain: CAEISVPAEIAGNASASA
B10: HC2507 (peptide)
chain: CASTFCSAHLAGNASASA
B11: HC2282 (peptide)
chain: CAQLEVVTSTAGNASASA
B12: HC511 (peptide)
chain: CAYLYGVGSSAGNASASA
B13: FS-975 (peptide)
chain: CAAPPRARRHAGNASASA
B14: FS-1416 (peptide)
chain: CASRRRARRHAGNASASA
B15: FS-1167 (peptide)
chain: CASRRRMKRVAGNASASA
B16: FS-1087 (peptide)
chain: CASRIRIERVAGNASASA
B17: FS-873 (peptide)
chain: CASRRRTRRPAGNASASA
B18: FS-1112 (peptide)
chain: CAARQRTRRHAGNASASA
B19: FS-506 (peptide)
chain: CASRRRFYRPAGNASASA
B20: HC623 (peptide)
chain: CAARKMIGGHAGNASASA
B21: HC1618 (peptide)
chain: CAPPLRAWRHAGNASASA
B22: HC2345 (peptide)
chain: CAEVLCHRPSAGNASASA
B23: HC1771 (peptide)
chain: CAMEECSQHDAGNASASA
B24: HC1035 (peptide)
chain: CAAVQTNWQKAGNASASA
B25: HC476 (peptide)
chain: CAMYVGGVEHAGNASASA
B26: HC46 (peptide)
chain: CATTPFSGSWAGNASASA
B27: FS-1096 (peptide)
chain: CATPPRSKRVAGNASASA

Biological target: furin, P09958
Test: furin cleavage Z-score vs untreated control; higher = more cleavage, active = 3.5 or more, inactive = 1 or less, 8 variable residues between constant flanks
Method in brief: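 Cleavage by purified furin was measured on 8-mer peptides fused to a cDNA oligonucleotide and held on magnetic beads by their N-terminus. Reactions (0.01 ml, 1:10 enzyme:substrate) ran 7.5, 15 or 30 min in 50 mM HEPES pH 7.5 with CaCl2 and NaCl. Released DNA was adapter-tagged by PCR and sequenced, with read counts giving abundance. Log counts versus furin-free reactions were lowess-adjusted and scaled by median absolute deviation to give the cleavage Z-score.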

furin, P09958, sequence (P09958 whole entry): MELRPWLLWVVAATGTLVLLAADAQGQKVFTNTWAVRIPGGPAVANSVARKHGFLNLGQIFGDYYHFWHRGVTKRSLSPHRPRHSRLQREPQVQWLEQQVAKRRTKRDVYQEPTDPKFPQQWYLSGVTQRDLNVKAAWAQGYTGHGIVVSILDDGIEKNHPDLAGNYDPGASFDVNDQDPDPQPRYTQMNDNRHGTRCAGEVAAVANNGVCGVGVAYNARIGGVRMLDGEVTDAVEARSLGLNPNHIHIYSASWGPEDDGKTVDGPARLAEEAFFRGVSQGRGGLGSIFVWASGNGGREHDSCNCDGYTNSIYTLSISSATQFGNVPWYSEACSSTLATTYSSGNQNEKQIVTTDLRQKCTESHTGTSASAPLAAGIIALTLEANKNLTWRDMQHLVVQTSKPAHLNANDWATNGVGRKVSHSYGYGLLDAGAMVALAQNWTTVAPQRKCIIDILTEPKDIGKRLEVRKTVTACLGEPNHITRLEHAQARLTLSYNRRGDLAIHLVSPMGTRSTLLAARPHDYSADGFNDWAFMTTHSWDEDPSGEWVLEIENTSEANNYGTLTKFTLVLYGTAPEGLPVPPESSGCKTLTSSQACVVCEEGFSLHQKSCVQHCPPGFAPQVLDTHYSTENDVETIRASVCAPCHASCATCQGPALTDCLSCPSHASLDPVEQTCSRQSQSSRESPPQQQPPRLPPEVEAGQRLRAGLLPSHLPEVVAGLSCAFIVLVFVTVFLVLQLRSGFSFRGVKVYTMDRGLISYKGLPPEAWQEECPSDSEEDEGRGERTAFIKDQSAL

Row | Sequence | furin cleavage Z-score (7.5 min) | furin cleavage Z-score (15 min) | furin cleavage Z-score (30 min)
1 | B1 | -0.408 (inactive) | -0.439 (inactive) | 0.597 (inactive)
2 | B2 | -0.353 (inactive) | 0.335 (inactive) | -1.59 (inactive)
3 | B3 | -0.262 (inactive) | -0.642 (inactive) | 2.3
4 | B4 | 1.25 | 0.809 (inactive) | 1.14
5 | B5 | 4.82 (active) | 4.06 (active) | 6.56 (active)
6 | B6 | 1.23 | -0.0223 (inactive) | -0.472 (inactive)
7 | B7 | 9.66 (active) | 11.4 (active) | 9.76 (active)
8 | B8 | -0.402 (inactive) | -0.376 (inactive) | -0.0128 (inactive)
9 | B9 | -0.695 (inactive) | -1.61 (inactive) | -1.39 (inactive)
10 | B10 | -0.833 (inactive) | -0.376 (inactive) | -0.904 (inactive)
11 | B11 | 0.398 (inactive) | 1.61 | 0.854 (inactive)
12 | B12 | 0.568 (inactive) | -0.0293 (inactive) | 0.0874 (inactive)
13 | B13 | 8.59 (active) | 9.67 (active) | 6.85 (active)
14 | B14 | 7.59 (active) | 6.18 (active) | 7.01 (active)
15 | B15 | 11 (active) | 12 (active) | 9.11 (active)
16 | B16 | 0.306 (inactive) | 3.11 | 2.24
17 | B17 | 0.729 (inactive) | 0.54 (inactive) | 0.884 (inactive)
18 | B18 | 11.1 (active) | 12.6 (active) | 10 (active)
19 | B19 | -1.15 (inactive) | 0.235 (inactive) | -2.19 (inactive)
20 | B20 | 0.0211 (inactive) | 1.66 | 1.13
21 | B21 | -0.103 (inactive) | 0.906 (inactive) | -0.71 (inactive)
22 | B22 | 1.1 | -0.279 (inactive) | 0.507 (inactive)
23 | B23 | -0.304 (inactive) | 0.175 (inactive) | 0.222 (inactive)
24 | B24 | 0.252 (inactive) | 0.157 (inactive) | -0.0579 (inactive)
25 | B25 | -0.473 (inactive) | -0.882 (inactive) | -0.205 (inactive)
26 | B26 | -0.133 (inactive) | -0.615 (inactive) | -0.727 (inactive)
27 | B27 | 4.55 (active) | 6.1 (active) | 4.13 (active)
